Assay outcomes as filed in PubChem.
Compounds with a hit are over-represented: about 14% of the library has one in this group of screens.
HCMV inh = qHTS Assay for inhibitors of the human cytomegalovirus (HCMV) | AID 1259415, 2018 | activity change, negative = inhibition, % at 57.5 µM | 410,000 tested, 4.5% active | HFF cells, HCMV-luciferase reporter, 72 h; active compounds read low; in the data active = activity change below about -60%; inconclusive = no clear call, values can overlap the other calls; inactive = above about -39%
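Steps: HFFs plated, 16 h 37C; compounds added; HCMV-luciferase added to MOI 1 PFU/cell; 72 h 37C; OneGlo reagent, 5 min room temperature; luminescence read, normalized to controls.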
LASV entry inh = qHTS for Inhibitors of binding or entry into cells for Lassa Virus; Lassa virus pseudotype entry inhibition, cell reporter; Potency, µM (series often up to 37.9 µM), for the others: at the highest dose activity change, negative = inhibition, actives largely listed as inhibitors; 300,000 tested, 1.2% active; AID 540256, 2011; calls by dose curve; tested in HEK293 cells; also: potency is read from the fitted curve at half-maximal effect; nearly all actives have a fitted effect of over 50% in size
Marburg entry inh = qHTS for inhibitors of binding or entry into cells for Marburg Virus | Potency, µM (series often up to 37.8 µM), without a hit: at the top dose activity change, negative = inhibition, most hits filed as inhibitors | Marburg virus pseudotyped entry inhibition, cell reporter | 300,000 tested, 1.8% active; calls by dose curve; tested in HEK293 cells; also: potency is read from the fitted curve at half-maximal effect
Pf growth 48h = Primary qHTS for delayed death inhibitors of the malarial parasite plastid, 48 hour incubation; AID 504832, 2011; 310,000 tested, 5.9% active; Potency, µM (highest dose often 28.7 µM), for inactives: at the highest dose activity change, negative = inhibition, hits mostly inhibitors; P. falciparum luciferase growth in erythrocytes, 48 h; also: potency is read from the fitted curve at half-maximal effect
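Cell-based growth assay: transgenic P. falciparum expressing firefly luciferase, cultured in red cells within RPMI 1640 containing 0.5% w/v Albumax, 24 mM bicarbonate and gentamycin. A drop in luciferase activity indicates inhibition.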
Pf growth 96h = Primary qHTS for delayed death inhibitors of the malarial parasite plastid, 96 hour incubation. 320,000 tested, 6.9% active. P. falciparum luciferase reporter growth, 96 h. Potency, µM (series often up to 28.7 µM), inactives show at the highest dose activity change, negative = inhibition, actives largely listed as inhibitors. AID 504834, 2011; also: potency is read from the fitted curve at half-maximal effect
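Readout is luminescence from an integrated firefly luciferase in P. falciparum. Red cells, 2% hematocrit and 0.05% parasitemia final, were cultured with compound through two parasite generations (96 hours) at 37 C, 5% CO2.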
HCV inhibitor = qHTS Assay for Inhibitors of Hepatitis C Virus (HCV). Huh7.5.1 HCVcc-Cre infection, luciferase reporter, 44 h. Potency, µM (titrated, usually from 41.8 µM), for the others: top-dose activity change, negative = inhibition, actives largely listed as inhibitors. 340,000 tested, 3.4% active. AID 651820, 2012; also: potency is read from the fitted curve at half-maximal effect
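Whole-lifecycle infectious HCVcc-Cre system; cells 1,000/well, compound then virus (~0.5 moi) added 4 h after plating, 44 h culture. Luciferase read 15 sec following 15 min substrate incubation, room temp.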
An asterisk follows results filed as active; ? = inconclusive; nt = not tested or not shown; [ ] = dose if it differs, or a comment. Unless noted, calls follow the shape of the dose curve; as a rule, active = well fitted inhibition curve with a large enough effect; inconclusive = small, poorly fitted or top-dose-only effect, or another doubt; inactive = no such curve, though single readings can be large or run the other way. % is scaled to controls: 0 for no effect and ±100 for the full control effect.

SMILES	HCMV inh	LASV entry inh	Marburg entry inh	Pf growth 48h	Pf growth 96h	HCV inhibitor
Cc1nc2c3ccccc3nc(NNC(=O)CCC(=O)N3CCCC(C)C3)n2n1 (stereo not drawn)	12	nt	nt	0%	9.3µM*	1%
O=C(CSc1ccc2nnc(-c3ccc(Cl)cc3)n2n1)N1CCCc2ccccc21	-34	18%	-6%	0%	?	-3%
COC(=O)[C@]1(Cc2ccccc2)N[C@H](c2ccc(-c3cccc(Cl)c3)c(OC)c2)[C@@H]2C(=O)N(C)C(=O)[C@@H]21	11	nt	nt	nt	nt	2.2µM*
Cc1cc(C(=O)CSc2nnc(Cc3ccccc3)o2)c(C)n1Cc1ccc2c(c1)OCO2	59	-7%	-3%	9.3µM*	?	?
CN(CC(=O)Nc1ccc(Cl)c(C(F)(F)F)c1)C(=O)CCNC(=O)c1ccco1	8	-2%	2%	10µM*	-25%	-21%
COc1ccc(C(=O)Nc2ccc(Br)cc2F)cc1S(=O)(=O)N1CCCC1	-24	?	?	?	10µM*	?
O=C1C2C3c4ccccc4C(c4ccccc43)[C@@H]2C(=O)N1c1cccnc1 (stereo partly drawn)	-28	1%	?	-2%	250%	8%
CCSc1nc(-c2ccc(OC)cc2)cc(-c2ccccc2)c1C#N	18	-6%	-1%	nt	13µM*	?
Cc1nn(C)c2c1c(C(F)(F)F)cc(=O)n2CC(=O)NC(C)(C)C	-12	-8%[46.1 µM]	nt	nt	nt	nt
CCc1ccccc1NS(=O)(=O)c1ccc2c(c1)OCC(C(=O)N1CCCC1)O2 (stereo not drawn)	-20	-2%[46.1 µM]	nt	nt	nt	nt
Cc1ccc(C(=O)NC2CC3CCCC(C2)N3C(=S)NCc2ccco2)cc1 (stereo not drawn)	-28	8%[46.1 µM]	-16%[46.1 µM]	10µM*	33%	-8%
COc1ccc(-n2nc3c(N4CCCC(C(=O)NCc5cccc(F)c5)C4)nnc(C)c3c2C)cc1 (stereo not drawn)	-84*	-11%[46.1 µM]	nt	nt	nt	nt
COc1cc(OC)cc(C(=O)NCC2CCCN(Cc3ccc(SC)cc3)C2)c1 (stereo not drawn)	11	nt	nt	0%	?	-5%
CCCN1CCN(c2ncnc3sc(C(=O)Nc4ccc(OC(F)(F)F)cc4)c(C)c23)CC1	19	1%[46.1 µM]	nt	nt	nt	nt
Cc1ccc(Nc2ccc(S(=O)(=O)N3CCOCC3)cc2[N+](=O)[O-])c(C)c1	-65*	?	?	?	-99%	?
Cc1ccccc1Cn1c(=O)n(Cc2ccco2)c(=O)c2sc3ccccc3c21	-69*	0%[46.1 µM]	?	nt	nt	nt
O=C1c2ccccc2C(Nc2ccc3c(c2)OCCO3)N1c1ccccn1 (stereo not drawn)	-3	nt	nt	9.3µM*	32%	-1%
COc1ccc(CC(=O)Nc2ccc3nc(Nc4cccc(Cl)c4)cc(C)c3c2)cc1	-102*	?	nt	nt	nt	nt
Cc1cc(C)c(C#N)c(SCCS(=O)(=O)c2ccc(Cl)cc2)n1	?	?	-18%[46.1 µM]	?	-21%	?
Cc1ccc(-c2nnc(Nc3ccc(F)cc3)c3ccccc23)cc1S(=O)(=O)N1CCN(C)CC1	-102*	?	-23%[46.1 µM]	nt	nt	nt
O=Cc1cnc(N2CCN(c3ccccc3)CC2)s1	14	2%[46.1 µM]	?	16%	-1%	5%
CCOc1ccccc1NC(=O)CN(c1ccc(OC)cc1OC)S(=O)(=O)c1ccccc1[N+](=O)[O-]	?	1%[46.1 µM]	10µM*	?	24%[1.15 µM]	-20%
CCN(CC)c1ccc2cc(-c3nc(-c4ccccc4)no3)c(=O)oc2c1	67	0%[46.1 µM]	nt	nt	nt	nt
CCOC(=O)c1c2n(c3c(NCc4ccccc4)ncnc13)CCCC2	4	-28%	?	?	-11%	5µM*
